# Compounds with a hit are over-represented: about 2.3% of the library has one in this group of screens.
# CHO-K1 Ca PAM: nonselective calcium activators in parental CHO-K1 cells, primary screen, counter-screen for M1 PAM project, cell-based, Fluo-8 calcium fluorescence, full deck, 1536-well; ATP EC20; 0% at ATP EC20, 100% at ATP max; activation, % at 3 µM; 0.02% of 360,000 active; AID 602247, 2012;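 active = activation above the run cutoff, the mean activation of all test compounds plus 3 SD, cut at about 40% in these data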;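 note: peak over basal fluorescence ratio in a 140 s read after ATP addition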
# CHRM1 agonist: human M1 muscarinic receptor agonists, primary screen, Fluo-8 calcium fluorescence, CHO-K1 cells, HTS | Muscarinic acetylcholine receptor M1 (Homo sapiens), P11229 | CHO-K1 hM1, agonist mode; 0% DMSO, 100% acetylcholine EC100 | activation, % at 3 µM | 0.33% of 360,000 active | AID 588814, 2011;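 active = activation above the run's mean compound activation plus 3 SD, cut at about 16% in these data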;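 note: peak over basal fluorescence ratio within a 140 s kinetic read after compound addition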
# Target sequence (P11229 whole entry, looked up): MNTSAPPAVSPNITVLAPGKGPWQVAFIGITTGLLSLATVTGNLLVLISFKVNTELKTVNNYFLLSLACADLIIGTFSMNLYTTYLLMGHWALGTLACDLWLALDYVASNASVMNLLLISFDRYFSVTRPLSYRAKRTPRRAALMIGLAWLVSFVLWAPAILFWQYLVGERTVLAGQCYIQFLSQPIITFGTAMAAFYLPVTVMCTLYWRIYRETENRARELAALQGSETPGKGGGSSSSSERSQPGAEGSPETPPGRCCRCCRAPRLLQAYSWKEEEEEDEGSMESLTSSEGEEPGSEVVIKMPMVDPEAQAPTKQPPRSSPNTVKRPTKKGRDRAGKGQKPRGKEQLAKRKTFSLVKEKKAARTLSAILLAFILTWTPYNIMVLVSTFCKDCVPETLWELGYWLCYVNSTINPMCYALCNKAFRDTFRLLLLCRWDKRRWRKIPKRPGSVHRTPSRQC
# CHRM1 antagonist: human M1 muscarinic receptor antagonists, primary screen, CHO-K1 cells, Fluo-8 calcium fluorescence, 1536-well; AID 588852, 2011; Muscarinic acetylcholine receptor M1 (Homo sapiens), P11229; CHO-K1 hM1, ACh EC80 antagonist; 1.3% of 360,000 active; inhibition, % at 3 µM;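 active = percent inhibition above its own plate's cutoff, namely the mean of that plate's compound wells plus 3 SD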;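 note: peak over basal fluorescence ratio during 140 s after agonist addition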
# M1 ag parental: counter-screen for M1 agonists: effect in parental CHO-K1 cells | activation, % at 3 µM | AID 602248, 2012 | Fluo-8 calcium fluorescence; scaled to maximal ATP response, vehicle zero | 0.48% of 360,000 active; in the data active = activation above about 15%;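 note: untransfected CHO-K1 host cells lacking M1 receptor as counterscreen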
# CHO-K1 Ca antag: nonselective inhibitor or artifact in parental CHO-K1 cells | ATP-induced calcium, Fluo-8 fluorescence | inhibition, % at 3 µM | 0.6% of 360,000 active | AID 602250;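 active = inhibition above a per-plate cutoff, the plate's mean sample inhibition plus 3 SD, cut at about 24% in these data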
# M1 PAM: human M1 muscarinic receptor positive allosteric modulators, primary screen, CHO-K1 cells, Fluo-8 calcium fluorescence, 1536-well. AID 588819, 2011. activation, % at 3 µM. 0.088% of 360,000 active. CHO-K1 hM1, ACh EC20; 0% = ACh EC20, 100% = maximal ACh; in the data active = activation above about 19%, passing the limit was not always enough
# Hits are given with their value; i = inactive; nt = not tested or not shown.
SMILES,CHO-K1 Ca PAM,CHRM1 agonist,CHRM1 antagonist,M1 ag parental,CHO-K1 Ca antag,M1 PAM
CCC1(c2ccc(OC)cc2)NC(=O)N(CC(=O)NC2CCCCC2C)C1=O (stereo not drawn),i,i,i,i,i,i
CC(=O)Oc1ccc(C(=O)Cc2ccccn2)c(O)c1,i,i,i,i,24,i
COc1ccc(C2SCC(=O)N2c2ccc(OC)cc2)cc1 (stereo not drawn),i,i,i,i,i,i
COc1ccc(CN2CCOCC2)cc1,i,i,i,i,i,i
c1cnc2c(SCc3ccc(-c4nnco4)cc3)cccc2c1,i,16.0,i,i,i,i
COc1ccc(NC(=O)CC2C(=O)N(C)C(=S)N2Cc2ccc3c(c2)OCO3)cc1 (stereo not drawn),i,i,i,i,i,i
O=C1CSC(=S)N1/N=C/c1cc(Br)c(O)c(Br)c1,i,251,90,106,45,i
COc1ccc(NC2=NCCC(=O)N2Cc2cccs2)cc1,i,i,i,i,29.6,i
COC(=O)c1ccc(N2CCOCC2)c(NC(=O)Nc2cccc(OC)c2)c1,i,i,i,i,i,i
CN(C)c1nc2ccccc2n(C)c1=O,i,i,i,i,24,i
CN(C)CC(O)COC(c1ccccc1)c1ccccc1 (stereo not drawn),i,i,39.3,i,i,i
NS(=O)(=O)c1ccc(CNc2ncnc3sccc23)cc1,i,i,i,i,i,i
O=C1C=C(c2ccc(CO)cc2)C[C@@H](c2ccc3c(c2)OCO3)C1,i,i,i,i,i,i
CC1=CC(C)(C)N(C(=O)CNC2CCCC2)c2cc(C)ccc21,i,i,99,i,i,i
Clc1ccc(-c2cn(-c3ccccc3)c3[n+]2CCS3)cc1,i,i,58,i,i,i
COc1ccc(C(c2c(C)n(C)n(-c3ccccc3)c2=O)c2c(C)n(C)n(-c3ccccc3)c2=O)cc1OC,i,i,i,i,i,i
COc1nccnc1NS(=O)(=O)c1ccc(NC(=O)c2ccc(F)cc2)cc1,i,i,i,i,i,29
CCC(=O)N1CCN(c2ccc(NC(=O)COc3ccccc3[N+](=O)[O-])cc2)CC1,i,i,31,i,i,i
Cc1ncc(C[n+]2csc(CCOC(=O)CC34CC5CC(CC(C5)C3)C4)c2C)c(N)n1,i,i,i,i,i,i
COCCNC(=O)c1ccc(CN2CCC(Cc3ccccc3)CC2)cc1,i,i,42.7,i,i,i
Cc1ccc2[nH]cc(C(=O)CN3CCN(c4ccccc4F)CC3)c2c1,i,i,i,16,i,i
CO/N=C/c1ccc(Sc2ccccc2N)c([N+](=O)[O-])c1,i,i,i,i,i,i
CCCCCOc1ccc2oc(=O)c3c(c2c1)CCCN3C(=O)CN1CCCC(C(=O)OCC)C1 (stereo not drawn),i,i,35,i,i,i
c1ccc(-c2nc(N3CCCCC3)nc3ccccc23)cc1,i,i,i,i,i,i
COc1ccc(CN2CCC(Cc3ccccc3)CC2)c(C)c1C,i,i,33,i,i,i
SMILES,CHO-K1 Ca PAM,CHRM1 agonist,CHRM1 antagonist,M1 ag parental,CHO-K1 Ca antag,M1 PAM
Cc1ccc(OCC(=O)Nc2ccc(S(=O)(=O)N3CCOCC3)cc2)c([N+](=O)[O-])n1,i,i,i,i,i,i
COc1ccc(NC(=O)c2cc(-c3ccc(F)cc3OC(C)C)n[nH]2)cn1,i,i,i,i,i,i
CN(C)S(=O)(=O)N1CCC(Oc2cccc(C(=O)NCCC3=CCCCC3)c2)CC1,i,i,i,16,i,i
CC(=O)Nc1c(O)nc(SCC(=O)N2CCCCC2)[nH]c1=O,i,i,i,i,i,26.4
O=C1/C(=C/c2ccccc2Cl)SC(=S)N1CCCC(=O)N(CCO)c1ccccc1,i,i,i,i,i,i
COc1ccc(CN(C)C(=O)c2cc(S(=O)(=O)Nc3ccccc3F)ccc2C)c(OC)c1,i,i,i,i,i,i
O=C(N/N=C/c1ccccc1[N+](=O)[O-])c1ccncc1,i,i,i,i,i,26
O=C(c1ccco1)N1CCN(Cc2nc3ccc([N+](=O)[O-])cc3c(=O)n2-c2ccccc2F)CC1,i,i,i,i,28,i
O=C(C1CC(=O)N(c2ccccc2)C1)N1CCN(c2ccc(F)cc2)CC1 (stereo not drawn),i,i,i,i,i,i
COc1ccc(NC(=O)C2CCN(S(C)(=O)=O)CC2)c(OC)c1,i,i,i,i,i,i
O=C(COc1ccc(-c2ccccc2)cc1)NNC(=O)NC1CCCCC1,i,i,33,i,i,i
O=C(NCCCN1CCCC1)c1ccc2c(c1)N(Cc1ccc(F)cc1)C(=O)c1ccccc1S2=O (stereo not drawn),i,i,i,i,i,i
C/C(Cn1nc([N+](=O)[O-])cc1C)=N\NC(=O)c1ccc(O)cc1O,i,i,i,i,i,i
CCOc1cccc(-c2c(C(=O)N/N=C/c3cccs3)nnn2-c2nonc2N)c1,i,19.9,i,25.5,i,i
COc1ccc(C(=O)Nc2c3c(nn2-c2ccc([N+](=O)[O-])cc2)CS(=O)(=O)C3)cc1,i,i,i,17.9,i,i
COc1cccc(CN(C)C(=O)C2CCC(=O)N(Cc3cccc(F)c3)C2)c1 (stereo not drawn),i,i,i,i,i,i
O=C(OCCNc1nc(-c2ccccc2)nc2ccccc12)c1cccnc1,i,i,i,i,i,i
O=C1CC[C@@H](C(=O)N2CSC[C@@H]2C(=O)Nc2cccc(C(F)(F)F)c2)N1,i,i,i,i,i,i
O=C(Cc1ccccc1)Nc1nc(-c2ccc(F)c(F)c2)cs1,i,i,36.9,i,i,i
Cc1cc(C(=O)O)ccc1-c1ccc(/C=C2\SC(=O)N(CC(=O)Nc3ccc4c(c3)OCO4)C2=O)o1,i,i,i,i,27.5,i
Cc1ccc(Cl)cc1NS(=O)(=O)c1ccc2oc(=O)ccc2c1,i,i,i,i,i,i
O=C(Nc1ccc(S(=O)(=O)N2CCCCC2)cc1)c1ccc(CN2CCc3ccccc3C2)cc1,i,i,i,i,33,i

# Screening results: PubChem BioAssay, The Scripps Research Institute Molecular Screening Center
